Source: PubChem BioAssay (National Center for Advancing Translational Sciences (NCATS))
TRb-SRC2 inh – TRbeta-SRC2 interaction inhibition; TRbeta-SRC2 peptide binding, fluorescence polarization; receptor liganded with 1 µM T3; Potency, µM (titrated, usually from 106 µM), inactives show at the highest dose activity change, negative = inhibition, actives largely listed as inhibitors; AID 1469; P10828; 280,000 compounds, 0.065% hits;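 note: potency is the fitted concentration of half-maximal effect; plate controls were bound peptide for no effect and peptide without receptor for full effect; nearly all actives have a fitted effect of over 50% in size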
Target sequence (P10828 whole entry, looked up): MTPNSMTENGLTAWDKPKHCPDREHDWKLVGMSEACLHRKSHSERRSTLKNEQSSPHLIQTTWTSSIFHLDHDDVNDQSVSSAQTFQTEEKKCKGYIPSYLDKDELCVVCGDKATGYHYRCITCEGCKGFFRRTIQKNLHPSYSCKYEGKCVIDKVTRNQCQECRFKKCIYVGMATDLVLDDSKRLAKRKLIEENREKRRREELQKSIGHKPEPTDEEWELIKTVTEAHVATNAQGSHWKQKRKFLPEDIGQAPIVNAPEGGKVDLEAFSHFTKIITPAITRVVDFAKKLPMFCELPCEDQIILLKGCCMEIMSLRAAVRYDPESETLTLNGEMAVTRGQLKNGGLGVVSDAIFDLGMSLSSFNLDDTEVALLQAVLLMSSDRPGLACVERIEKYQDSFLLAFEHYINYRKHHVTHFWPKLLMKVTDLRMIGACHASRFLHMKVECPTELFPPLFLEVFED
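Fluorescence polarization of 20 nM Texas Red SRC2 peptide with 0.6 uM human TRb ligand-binding domain, in Tris buffer with 1uM T3 and 5% DMSO. Incubated 5 hr ambient; normalized to unbound and bound controls.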
ERG Ets-DNA blk – inhibitors of human ERG Ets domain-DNA interaction; P11308; fluorescence polarization, His-ERG Ets domain / labelled DNA; Potency, µM (series often up to 76.9 µM), inactives show top-dose FP activity, negative = inhibition, hits mostly inhibitors; 370,000 compounds, 0.028% hits; AID 624246; active = well fitted inhibition curve with a large enough effect in the polarisation, with a control signal flat; inconclusive = small, poorly fitted or top-dose-only effect, or effect the other way, or a change in a side signal; inactive = no such curve, though single readings can be large or run the other way; the % refers to the polarisation;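 note: polarization taken with two DNA probes labelled with fluorescein and Texas red; potency is the fitted concentration of half-maximal effect; % of control where 0% means no effect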
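His-tagged ERG Ets domain (1 uM in the protein solution; 300mM KCl, 50mM Tris-HCl, 1mM EDTA, 1mM DTT, pH 7.5) received compound, then a probe mix of 5 nM fluorescein-DNA and 100nM Texas-615-DNA. Fluorescence polarization was read for both dyes.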
TexasRed fluor – counter-screen for TRb-SRC2 inhibitors: fluorescence interference; AID 1479; Potency, µM (series often up to 106 µM), for the others: at the highest dose fluorescence change, negative = quenching; 280,000 compounds, 0.29% hits; TRb/SRC2 Texas Red total fluorescence interference; active = well fitted curve in either direction with a large enough effect; inconclusive = small, poorly fitted or top-dose-only effect; note: potency is the fitted concentration of half-maximal effect; % is set by controls: 0 for no effect and ±100 for the full control effect
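Flags fluorescent or light-absorbing compounds by total fluorescence, S + 2P, at 555 nm excitation and 632 nm emission. Mixture: 20 nM Texas Red SRC2 peptide, 0.6 uM human TRb LBD, 1 uM T3, 5% DMSO; compound exposure 5 h at ambient temperature.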
RGS12 GoLoco inh – blocks human Gai1 binding to RGS12 GoLoco peptide, red readout. AID 880. Gai1:RGS12 GoLoco peptide FP, rhodamine, 10 min. 230,000 compounds, 0.44% hits. P63096. Potency, µM (series often up to 61.6 µM), without a hit: top-dose activity, negative = inhibition, most hits filed as inhibitors; active = well fitted inhibition curve with a large enough effect, not every such curve was filed as active; inactive = no such curve, though single readings can be large or run the other way; note: potency is the fitted concentration of half-maximal effect; % is set by controls: 0 for no effect and ±100 for the full control effect; nearly all actives have a fitted effect of over 30% in size
CBFb RUNX1 block – CBF-beta/RUNX1 interaction disruption | Potency, µM (titrated, usually from 59.8 µM), inactives show at the top dose activity, negative = inhibition, usual class: inhibitors | 230,000 tested, under 10 active | AlphaScreen CBFb-His/RUNX1-biotin binding, biochemical | AID 1477 | Q01196+Q13951; note: % of control where 0% means no effect
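Read-out: AlphaScreen. Format: His-CBF-beta with biotinylated RUNX1 (30 nM each) preincubated 20 min, compound 15 min, Ni-chelate plus streptavidin beads 90 min; room temperature throughout.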
Starred values were filed as active, the others as inactive; ? = inconclusive; · = no result shown; ! = not confirmed by another sample; [ ] = another dose, or the depositor's remark. Shown is part of a subset that was picked to be rich in hits. Unless noted, calls come from the whole dose curve; as a rule, active = well fitted curve in the direction sought with a large enough effect; inconclusive = small, poorly fitted or top-dose-only effect, or another doubt; inactive = no such curve, though single readings can be large; an effect the other way counts as inactive or inconclusive.

SMILES	TRb-SRC2 inh	ERG Ets-DNA blk	TexasRed fluor	RGS12 GoLoco inh	CBFb RUNX1 block
COc1ccc(C(=O)c2ccccc2)cc1	4%	0%	-1%	9%	12%
Cc1cccn2c(=O)c(C(=O)NCCCN3CCCCC3C)c(O)nc12 (centres undefined)	-1%	-1%	18µM*[quencher]	·	·
O=c1cc2oc3cc(O)c(O)cc3c(-c3ccccc3O)c-2cc1O	18µM*	2%	40µM*[fluorescent]	7.9µM*	·
COc1ccccc1N1CCN(C(=O)CNS(=O)(=O)c2ccc(Br)s2)CC1	?	-3%	79µM*[quencher]	·	·
Cc1ccc([N+](=O)[O-])cc1N	0%[201 µM]	-13%	-2%[201 µM]	7%	-13%
Cc1ccc2onc(CC(=O)N3CCN(c4cccc(Cl)c4)CC3)c2c1	-27%	-11%	25µM*[quencher]	·	·
CC/C=C/CCCCCCCCCCOC(C)=O	-1%[201 µM]	·	0%[201 µM]	·	·
O=C(COC(=O)c1ccccc1NS(=O)(=O)c1cccs1)NCC12CC3CC(CC(C3)C1)C2	0%	10%	1%	10%	9%
COc1ccc(OC)c(N=c2oc3cc(O)ccc3cc2C(N)=O)c1	12%	-2%	-23%	18µM*	-19%
Cc1ccc(CCCOC(=O)C[N+]2(C)CCOCC2)cc1	-8%	6%	-2%	10µM*	-4%
C[N+]1(CC(=O)OCCCc2ccccc2)CCOCC1	-10%	11%	-7%	13µM*	-1%
CCOC(=O)CC(O)(CC(=O)OCC)C(=O)OCC	-3%[201 µM]	·	0%[201 µM]	·	·
O=C1c2ccccc2C(=O)c2c1cccc2N1CCCC1	7%	9%	0%	78%	1%
Cn1c(=O)c(NCCc2ccccc2)c2c3c(cccc31)C(=O)c1ccccc1-2	28µM*	?	45µM*[fluorescent]	4.5µM*	?
Oc1ccc(N=Cc2ccc(O)c(O)c2)cc1	1%	-12%	-7%	16µM*	6%
CO[C@@H]1[C@H](OC(=O)/C=C/C=C/C=C/C=C/C(=O)O)CC[C@]2(CO2)[C@H]1[C@@]1(C)O[C@@H]1CC=C(C)C	2%[201 µM]	·	0%[201 µM]	·	·
CCCCC(CC)COC(=O)c1ccc(C(=O)OCC(CC)CCCC)cc1 (centres undefined)	-9%[201 µM]	·	-4%[201 µM]	·	·
O=C(O)c1ccccc1-c1c2cc(Br)c(=O)c(Br)c-2oc2c(Br)c(O)c(Br)cc12	?	·	28µM*[fluorescent]	·	?
COc1cc2c(cc1OC)CN(C(=O)Nc1ccccc1)CC2	-10%	6%	112µM*[quencher]	·	·
Cc1nnc(N/N=C/c2ccco2)n1N	7%	7%	-2%	8%	-9%
O=C(Nc1ccccc1)/C(=C\c1cccs1)NC(=O)c1ccccc1	-13%	10%	0.028µM*[quencher]	-8%	2%
C[n+]1cccc(C(=O)NCC2CCCO2)c1 (centres undefined)	-4%	11%	-1%	1.8µM*	-1%
CC1CCC(C(C)C)C(OCC[N+](C)(C)C)C1 (centres undefined)	1%	-40%	-17%	4µM*	0%
CCCCN(CCCC)CCCC	0%[201 µM]	·	-3%[201 µM]	·	·
NCCCCCCCCCCC(=O)O	-3%[201 µM]	·	-4%[201 µM]	·	·
SMILES	TRb-SRC2 inh	ERG Ets-DNA blk	TexasRed fluor	RGS12 GoLoco inh	CBFb RUNX1 block
CC(C)Nc1nc(N)nc(Cl)n1	-2%[201 µM]	·	0%[201 µM]	·	·
CCc1ccc(NC(=O)CC2C(=O)NCCN2C(=O)c2ccccc2OC)cc1 (centres undefined)	-13%	4%	8.9µM*[quencher]	·	·
CCCc1n(CC(O)COC2CCCCC2)c2ccccc2[n+]1C (centres undefined)	6%	1%	0%	7%	-1%
COc1ccc(Br)cc1-c1nc(CCl)cs1	-2%	-2%	-1%	6%	-1%
Nc1ccc(C(=O)O)c(O)c1	-2%	-20%	-2%	4%	-25%
O=C(Nc1ccc2c(c1)CCC2)c1cc(S(=O)(=O)N2CCN(c3ccccc3)CC2)ccc1Cl	21%	16%	45µM*[fluorescent]	170%	-8%
CCNc1ccc2noc3c2c1C(=O)c1ccccc1-3	14µM*	?	45µM*[fluorescent]	4µM*	·
Nc1ccc(-c2nc3ccc(N)cc3s2)cc1	5%	2%	-12%	-3%	15%
CC1(C)[C@@H]([C@@H](Br)C(Br)(Br)Br)[C@H]1C(=O)O[C@H](C#N)c1cccc(Oc2ccccc2)c1	3%[201 µM]	·	2%[201 µM]	·	·
CCC(=O)N1c2ccccc2C(C)(c2ccccc2)CC1(C)C (centres undefined)	4%	-10%	-1%	·	·
Cc1cc(OC(C)C(=O)Nc2ccncc2)ccc1Cl (centres undefined)	·	-14%	·	·	·
CN1CCc2c(sc3c2C(=O)NC(c2cccs2)N3)C1 (centres undefined)	?	·	45µM*[fluorescent]	31%	-9%
CCc1ccc(OCC(=O)NCC(c2ccc(Cl)cc2)N2CCOCC2)cc1 (centres undefined)	-21%	10%	10µM*[quencher]	·	·
CCN(CC)c1ccc(C=C2C(=O)OC(c3ccccc3)OC2=O)cc1 (centres undefined)	0%	35%	-1%	3%	18%
O=c1/c(=C\c2cc([N+](=O)[O-])cc([N+](=O)[O-])c2O)sc2nc3ccccc3n12	16%	5%	45µM*[quencher]	160%	?
COc1cc(O)cc(O)c1	9%	·	0%	·	·
COCc1ccc(CN2CCCC(C(=O)Nc3ccccc3-c3ccc(OC)cc3)C2)o1 (centres undefined)	·	-1%	·	·	·
Cc1c(Cl)cccc1NC(=O)C1CCN(c2ncnc3c2nc2n3CCCCC2)CC1	-8%	-11%	20µM*[quencher]	·	·
CCOc1cc(CNc2ccc(O)cc2)ccc1OCc1ccc(Cl)cc1Cl	28µM*	?	19%	-29%	0%
COc1cccc2c1C(=O)c1c(O)c3c(c(O)c1C2=O)CC(O)(C(C)=O)CC3OC1CC(O)C(O)C(C)O1 (centres undefined)	·	2.5µM*	·	·	·
COC(=O)c1cc2sc(Cl)cc2n1Cc1nc(-c2ccccc2F)oc1C	-15%	-2%	25µM*[quencher]	·	·
CS(=O)(=O)c1ccc(Cl)cc1	2%[201 µM]	·	-1%[201 µM]	·	·
C=CCn1c(C)c(/C=C/c2cc[n+](C)cc2)c2ccccc21	·	12%	·	·	·
COc1ccc(NC(=O)c2cc(S(=O)(=O)N3CCOCC3)cn2C)cc1Cl	-14%	-5%	10µM*[quencher]	·	·
CC(C)OB(OC(C)C)OC(C)C	3%[201 µM]	·	-4%[201 µM]	·	·
CCCCCCN	0%	·	-1%	28µM*	9%[21.7 µM]
Cn1nc(C(=O)NCc2ccccc2Cl)c2c1-c1ccccc1S(=O)(=O)C2	-28%	14%	100µM*[quencher]	·	·
Cc1ccc(C)c(CSCc2nc3ccccc3[nH]2)c1	·	-4%	·	·	·
